± gives the standard deviation.
Key:
[1] = tested on: MILI (PIWIL2) piRISC loaded with L1MC piRNA (26 nt); experiment: pre-steady-state target cleavage rate (min^-1); guide: L1MC piRNA 5'p-UAACUAAAUACUAUGCAAGCUGUAGG; higher = faster piRNA-guided slicing of the target; conditions: auxiliary factor: 500 nM mouse GTSF1
How it was run: (§1)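 Using HEPES–potassium acetate buffer at 33 °C, 1 nM active affinity-purified piRISC with a single synthetic guide was mixed with 0.1 nM transcribed, DNA-blocked target RNA library for 0–8 or 0–960 min, with or without 500 nM GTSF1 partner protein. Uncleaved targets were sequenced and normalised to depth and to weakly complementary targets, and three trials were pooled with k3 capped at 0.0001 min^-1. A burst-and-steady-state fit gave the pre-steady-state cleavage rate.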

[2] = tested on: EfPiwi piRISC loaded with L1MC piRNA (26 nt); experiment: pre-steady-state target cleavage rate (min^-1); auxiliary factor: 500 nM Ephydatia muelleri Gtsf1; guide: L1MC piRNA 5'p-UAACUAAAUACUAUGCAAGCUGUAGG; MIWI and MILI are mouse PIWI proteins and EfPiwi is from a freshwater sponge; tags in brackets are library labels; higher = faster piRNA-guided slicing of the target
How it was run: as §1

Row | Sequence | pre-steady-state target cleavage rate [1] | pre-steady-state target cleavage rate [2]
1 | UCCUCCAACAGCUUGCAUAGUAUUUUGUUA | 0.108 ± 0.019 | 0.00594 ± 0.0025
2 | UCCUCCUACAGCUUGCAUAUAUUUAGUUA | 0.0398 ± 0.0083 | 0.00725 ± 0.0034
3 | UCCUGGAACAGCUUGCAUAGUUUUUAGAUA | 0.0168 ± 0.0068 | 0.00205 ± 0.0016
4 | UCCUCCUACAGCUUGCAUAGUAAUUACUUA | 0.0937 ± 0.025 | 0.005 ± 0.0027
5 | UCCUGCUACAGCUUGCUUAGUAUUUAGAUA | 0.0729 ± 0.015 | 0.00495 ± 0.0028
6 | UCCUGCUACAGCUUGCAUAGUAUUUUCUUA | 0.0484 ± 0.01 | 0.00359 ± 0.002
7 | UCCUCCUACAGCAAGCAUAGUAUUUAGAAA | 0.217 ± 0.035 | 0.00443 ± 0.0036
8 | UCCUGGAUCAGCUUGCAUAGUAUUUGUUA | 0.145 ± 0.023 | 0.00326 ± 0.0029
9 | UCCUCCUACAGCUUGCAAUCUAUUUAGUUA | 0.0266 ± 0.0058 | 0.00376 ± 0.0036
10 | UCCUGGUACAGCUUGCAUAGUAAUUAGUAA | 0.212 ± 0.037 | 0.00568 ± 0.0029
11 | UCCUCCUACAGCUUCCAUUGUAUUUAGUUA | 0.0834 ± 0.015 | 0.00393 ± 0.0019
12 | UCCUGGAACAGCUUGCAUAGUAUUUAGAUUA | 0.0966 ± 0.023 | 0.00539 ± 0.002
13 | UCCUGCAUCAGCUUGCAUAGUAUUUACAAA | 0.126 ± 0.025 | 0.00323 ± 0.0016
14 | UCCUCGAUCAGCUUGCAUAGUAUUUACAAA | 0.135 ± 0.026 | 0.00554 ± 0.003
15 | UCCUCCUACAGCUUGCAUAGUAUGUUAGUUA | 0.126 ± 0.022 | 0.00459 ± 0.0021
16 | UCCUCCUACAGGUUGCAUAGAAUUUAGUUA | 0.0405 ± 0.0092 | 0.0062 ± 0.0014
17 | UCCUGCUACAGCUUGCAUACUAUUUAGAUA | 0.0214 ± 0.0094 | 0.00382 ± 0.002
18 | UCCUCCUACAGCUUGCAUAAGUAUUUAGUUA | 0.0109 ± 0.0055 | 0.00345 ± 0.0019
19 | UCCUCCUACAGCUUGCAUAGUAUUUGUUA | 0.203 ± 0.04 | 0.00561 ± 0.0026
20 | UCCUGCUACAGCUUGCUAUAGUAUUUAGUUA | 0.05 ± 0.017 | 0.0075 ± 0.002

— the supplement of paper PMC10338343
